Compounds with a hit are over-represented: about 1.6% of the library has one in this group of screens.
FBPA coupling cs = counter-screen for Giardia aldolase inhibitors: coupling enzyme system; 290,000 compounds, 0.67% hits; activity change, negative = inhibition, % at 58.2 µM, hits read low; coupling enzyme system counterscreen, AmpLite Red fluorescence; in the data active means activity change below about -30%; further: on the % scale 0 is the no-effect control and ±100 the full control effect
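Compounds tested against the coupling enzymes alone at 57.5 uM final; readout was AmpLite Red fluorescence (525/598 nm) after 20 min at RT.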
RXFP1 agonist = agonists of human relaxin receptor RXFP1; Q9HBX9; HEK293T-RXFP1 cAMP TR-FRET, 30 min; response scale: percent of porcine relaxin response, buffer zero; Potency, µM (series often up to 57.5 µM), for the others: at the top dose activation, hits mostly activators; 370,000 compounds, 0.3% hits; active means well fitted activation curve with a large enough effect; inconclusive means small, poorly fitted or top-dose-only effect; further: potency means the concentration at half of the fitted maximal effect; on the % scale 0 is the no-effect control and ±100 the full control effect; nearly all actives have a fitted effect of over 60% in size
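cAMP rise read by TR-FRET after 30 min, 37C compound exposure (up to 58 uM) in RXFP1-transfected HEK293 cells with Ro 20174 present. EC50 from Hill-equation fits, with 29 nM porcine relaxin as 100% and buffer as basal.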
gsp antag = antagonists of gsp mutant (McCune-Albright syndrome); Potency, µM (top dose mostly 76.9 µM), for the others: at the highest dose activity change, negative = inhibition, actives largely listed as inhibitors; gsp-mutant cells, cAMP HTRF, 30 min; 340,000 compounds, 0.4% hits; calls by dose curve; cell line not stated here;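 further: intracellular cAMP measured with PDE inhibitor Ro 20-1724 present during compound exposure; potency means the concentration at half of the fitted maximal effect; on the % scale 0 is the no-effect control and ±100 the full control effect; nearly all actives have a fitted effect of over 65% in size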
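Measurement of cellular cAMP by homogeneous time-resolved fluorescence following a 30 min compound exposure at 37C. The PDE inhibitor […] was present throughout; the assay buffer was DPBS with 0.05% BSA and 0.005% Tween 20.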
gsp agonist = agonists of gsp mutant (McCune-Albright syndrome) | gsp mutant cells, cAMP HTRF, 30 min | Potency, µM (series often up to 76.9 µM), without a hit: at the highest dose activation (cAMP increase), most hits filed as activators | 340,000 compounds, 0.13% hits; active means well fitted activation curve with a large enough effect; inconclusive means small, poorly fitted or top-dose-only effect, or another doubt; inactive means no such curve, though single readings can be large or run the other way; cell line not stated here;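 further: phosphodiesterase inhibitor Ro 20-1724 added with compounds to block cAMP breakdown; potency means the concentration at half of the fitted maximal effect; nearly all actives have a fitted effect of over 60% in size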
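Cells stably selected in G418 were plated at 2000/well, grown 16-24 hr, then given compounds in DMSO with the PDE inhibitor […] (300 uM solution added) for 30 min at 37C; cAMP was read by HTRF.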
RXFP1 antag = blocks the human relaxin receptor RXFP1; HEK293-RXFP1, relaxin-stimulated cAMP HTRF, 30 min; stronger effect = lower value; activity change, negative = inhibition, % at 57.5 µM; 350,000 compounds, 0.59% hits; AID 1259400;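 active means activity change of -60% or lower, but not beyond a set lower limit; inconclusive means change between -60% and -40%, or beyond the set limit; inactive means change above -40%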; further: on the % scale 0 is the no-effect control and ±100 the full control effect
Giardia killer = Giardia lamblia killing; activity change, % at 7.66 µM, hits read low; Giardia lamblia trophozoite viability; 340,000 compounds, 0.15% hits; AID 540267; in the data active means activity change below about -80%; inconclusive means between about -30% and that limit;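 further: parasites exposed to compound for two days anaerobically before the ATP read; on the % scale 0 is the no-effect control and ±100 the full control effect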
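Giardia lamblia trophozoites (100 cells/well) were incubated with compounds for 48 h at 37 deg C under anaerobic conditions. Viability was read as ATP content by one-step luminescence after 15-30 min at room temperature.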
CASP1 redox cat = inhibits human caspase-1 in catalase buffer, redox counter-screen | shares compounds with FBPA coupling cs | caspase-1 Ac-WEHD-AFC fluorescence rate, catalase buffer | Potency, µM (series often up to 57.5 µM), without a hit: top-dose activity change, negative = inhibition, usual class: inhibitors | 30 tested, under 10 active
Target sequence (P29466 120-297 limits assumed): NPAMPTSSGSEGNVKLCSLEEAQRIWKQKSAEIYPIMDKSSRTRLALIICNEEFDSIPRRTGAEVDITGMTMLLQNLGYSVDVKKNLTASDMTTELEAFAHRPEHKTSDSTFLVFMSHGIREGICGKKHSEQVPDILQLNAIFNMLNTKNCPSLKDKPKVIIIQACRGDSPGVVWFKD
Target sequence (P29466 317-404 limits assumed): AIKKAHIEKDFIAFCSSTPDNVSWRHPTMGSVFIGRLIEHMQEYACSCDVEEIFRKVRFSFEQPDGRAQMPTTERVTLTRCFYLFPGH
Casp1 confirm = blocks human caspase-1 activity in concentration-response; purified caspase-1, fluorogenic substrate cleavage; 60 compounds, 20% hits; Potency, µM (doses to about 57.5 µM), inactives show at the top dose activity change, negative = inhibition, usual class: inhibitors; shares compounds with FBPA coupling cs
Casp7 confirm = blocks human caspase-7 activity in concentration-response. shares compounds with FBPA coupling cs. recombinant caspase-7, fluorogenic substrate cleavage. Potency, µM (top dose mostly 57.5 µM), for inactives: at the highest dose activity change, negative = inhibition, most hits filed as inhibitors. 60 tested, under 10 active. AID 897; active means well fitted inhibition curve with a large enough effect in the main read-out, with a control signal flat, not every such curve was filed as active; inconclusive means small, poorly fitted or top-dose-only effect, or a change in a side signal; inactive means no such curve, though single readings can be large or run the other way
Target sequence (P55210 24-198 limits assumed): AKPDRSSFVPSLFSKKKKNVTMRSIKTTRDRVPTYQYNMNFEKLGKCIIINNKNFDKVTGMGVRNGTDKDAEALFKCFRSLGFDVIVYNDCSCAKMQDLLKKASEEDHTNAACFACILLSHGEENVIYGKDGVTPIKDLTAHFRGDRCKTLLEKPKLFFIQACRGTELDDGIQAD
Target sequence (P55210 207-303 limits assumed): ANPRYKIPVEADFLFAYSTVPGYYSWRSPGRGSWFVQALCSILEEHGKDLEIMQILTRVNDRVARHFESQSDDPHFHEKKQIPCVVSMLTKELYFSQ
Casp7 cysteine = inhibits caspase-7 in cysteine buffer, redox counter-screen. shares compounds with FBPA coupling cs. caspase-7 enzyme with cysteine, fluorogenic substrate, redox counterscreen. Potency, µM (series often up to 57.5 µM), inactives show top-dose activity change, negative = inhibition, most hits filed as inhibitors. 60 tested, under 10 active. AID 908
Casp7 catalase = counter-screen for redox active caspase-7 inhibitors: catalase buffer | shares compounds with FBPA coupling cs | Potency, µM (doses to about 57.5 µM), without a hit: at the highest dose activity, negative = inhibition, usual class: inhibitors | Caspase-7 Ac-DEVD-AFC fluorescence rate, catalase buffer | 30 tested, under 10 active
CASP1 redox cys = caspase-1 inhibition with cysteine present; shares compounds with FBPA coupling cs; recombinant caspase-1, fluorogenic substrate, cysteine buffer; Potency, µM (top dose mostly 57.5 µM), for the others: at the highest dose activity change, negative = inhibition, most hits filed as inhibitors; 60 tested, under 10 active; AID 929
* = called active by the depositor; ? = inconclusive; . = no result shown; [ ] = remark or other dose. Unless noted, the call rests on the fitted dose curve; in most records, active means well fitted inhibition curve with a large enough effect in the main read-out, with a control signal flat; inconclusive means small, poorly fitted or top-dose-only effect, or a change in a side signal; inactive means no such curve, though single readings can be large or run the other way.

SMILES | FBPA coupling cs | RXFP1 agonist | gsp antag | gsp agonist | RXFP1 antag | Giardia killer | others
Cc1ccc(S(=O)(=O)N2[C@H](c3cccc(Cl)c3)CC(=O)[C@@H]3CN(S(=O)(=O)c4ccccc4C)[C@H](c4ccc(Cl)cc4)C[C@@H]32)cc1 | . | . | . | -61% | 10 | .
CC1CN(c2ccc([N+](=O)[O-])c3cccnc23)CC(C)N1 (stereo not drawn) | 1 | -1% | -2% | 13% | -14 | -86*
CN1CCN(c2ccc(N)cc2Cl)CC1 | -32* | 4% | 7% | -7%[15.4 µM] | -3 | 20
O=C(N=Nc1c(O)[nH]c(=O)[nH]c1=O)C1COc2cc3ccccc3cc2O1 (stereo not drawn) | -30* | -1% | -2% | 5%[15.4 µM] | 3 | -11
Oc1ccc(Cl)cc1 | 1 | . | -7% | . | 9 | 11
COc1cc2c(cc1O)C[C@H]1c3c(cc(OC)c(O)c3-2)CCN1C | -12 | . | . | . | . | . | Casp1 confirm=32µM*;Casp7 confirm=-68%;Casp7 cysteine=-4%;CASP1 redox cys=-5%
CC(=O)Nc1ccccc1C(=O)OCc1ccc(C(=O)c2ccccc2)cc1 | . | 0% | 1.8µM* | -7% | -4 | 38
O=C1Nc2ccc(Br)cc2C(c2ccc(Cl)cc2)=NC1O (stereo not drawn) | -34* | 0% | -6% | 12% | -4 | -9
CCn1nc(-c2ccccc2)nc2c(=O)n(C)c(=O)nc1-2 | -61* | 10% | -9% | ? | 2 | -89* | CASP1 redox cat=0.79µM*;Casp1 confirm=1µM*;Casp7 confirm=1.6µM*;Casp7 cysteine=-3%;Casp7 catalase=?;CASP1 redox cys=-20%
CCC(=O)O[C@@H]1C=C2CCC3C(CCC4(C)C3CC[C@@H]4OC(=O)CC)C2CC1 (stereo partly drawn) | . | . | . | . | -16 | .
COc1cccc(-n2cnc3sc(-c4ccccc4)cc3c2=O)c1 | . | . | -6% | -43% | 3 | -8
Cc1ccc(C(C#N)=Cc2ccc3c(c2)OCO3)cc1 | . | . | . | 14% | -8 | .
CN1CC[C@@]2(C)c3cc(O)ccc3N(C)C2O1 (stereo partly drawn) | -72* | . | . | . | . | 38
COc1cc2c(cc1OC)-c1c(OC)c(OC)c(C=O)c3c1[C@H](C2)N(C)CC3 | -22 | . | . | . | . | . | Casp1 confirm=?;Casp7 confirm=-17%;Casp7 cysteine=-4%;CASP1 redox cys=?
CN1CCN(c2ccc(Cl)cc2N)CC1 | 6 | 0% | 4% | -9% | 6 | -9
NNS(=O)(=O)c1ccc(Sc2ccccn2)c([N+](=O)[O-])c1 | 1 | 2% | 6% | -32% | 7 | -6
C[C@H](CO)N1C[C@H](C)[C@@H](CN(C)Cc2ccc(-c3ccccc3)cc2)Oc2c(NC(=O)c3ccncc3)cccc2C1=O | . | . | 32µM* | . | . | 5
O=[N+]([O-])c1ccc(N2CCCC2)c2ncccc12 | 0 | 2% | -9% | -22% | 4 | 6
CN1CC[C@]23c4c5ccc(O)c4OC2C(O)CCC3[C@H]1C5 (stereo partly drawn) | . | . | . | . | 16 | .
C#C[C@]1(O)CC[C@H]2[C@@H]3CCC4=Cc5nc6nc7ccccc7n6cc5C[C@]4(C)[C@H]3CC[C@@]21C | . | 6% | 32µM* | . | . | -26
CC1[C@H]2Cc3ccc(O)cc3[C@]1(C)CCN2C (stereo partly drawn) | . | . | 0% | . | . | -18
CC(=O)Nc1ccccc1C(=O)OCC(=O)c1ccc2ccccc2c1 | . | 0% | 25µM* | -6% | 30 | 8
Clc1ccc(C(c2ccc(Cl)cc2)C(Cl)(Cl)Cl)cc1 | 0 | . | . | . | -72* | .
Clc1cccc(CNCCc2c[nH]c3ccccc23)c1 | -2 | 1% | 13% | 8%[15.4 µM] | -84* | -9
CCCCOP(=O)(OCCCC)C1(C)CC(=O)CC(C)(C)C1 (stereo not drawn) | . | . | -4% | 27% | -32 | -8
S=C(SSC(=S)N1CCCCC1)N1CCCCC1 | . | . | . | . | 33 | .
C[C@@H]1CNC(=O)c2c(C(=O)Nc3cccc(Cl)c3)ncn21 | . | . | . | 23% | -4 | .
Cc1cccc(NP(=O)(Oc2ccccc2)Oc2ccccc2)c1C | 0 | 0% | -31% | -1%[15.4 µM] | -64* | 1
CN1CC[C@@]2(C)c3cc(O)ccc3N(C)[C@@H]12 | -78* | . | -14% | . | . | 4

Screening results from PubChem BioAssay.
